Assay results published in PubChem BioAssay AID1508600 (Functional Genomics Laboratory (NCATS/FGL), 2020).
About 3,700 (7%) of roughly 53,000 sequences were called active.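 How the source made its calls: active means gene knockdowns whose robust z-score for IL-1 alpha signal is at least 2 or at most -2, so actives lie on both sides; inactive means the rest.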 Many of the other results were omitted from the sample, so actives are more common in it than they were.

Experiment: Components of the Cytosolic LPS Sensing Pathway: Gene Identification via Genome-wide siRNA Screen;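 further: robust z of the log signal after scaling to non-targeting control siRNA wells of the plate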
Details: RAW264.7 macrophages, IL-1a HTRF, actives lie on both sides, screened at 100 nM (by protocol), cells primed 5 h with Pam3CSK4 first
Summary of the method: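 Cells (RAW264.7, 1×10^4 per well) were transfected with siRNA at 100 nM and cultured 48h at 37 degrees C. Pam3CSK4 was added for 5 hours; LipidA transfection followed for 24 hour. IL-1a was then measured by HTRF.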
For GGAGAGAUGGUAUUGUUGGTT against Olfr1298, the z-score was -0.0094 (inactive). In the case of GGCCGAGAAGAUCAAAGCATT against Mrpl12, the z-score is reported as -0.116 (inactive). In the case of GGCACUCUUGUUGAAAUUCTT against H6pd, the z-score is reported as 0.756 (inactive). For GGAUUUCAGCGAAGUGUACTT against Mapk11, the z-score was -0.395 (inactive). For GGACAAGAAGCCACUGACATT against Arrb1, the z-score was 2.2 (active). In the case of GGUUCCUUCGUGAAUGUCATT against Glp1r, the z-score is reported as 0.0826 (inactive). In the case of CCACAUACAUUUCACAGGGTT against Kdf1, the z-score is reported as -0.806 (inactive). With CCUCCUUACAAGUUGAAGCTT against Tmem59l the z-score was -0.142 (inactive). With GGAAGCAUGCAAUGAUAUUTT against 4933431E20Rik the z-score was -2.31 (active). With CCCUAAGGAGUUUUGCGUUTT against Ikzf4 the z-score was 1.58 (inactive). For GGUCAGCCAGACCAUUUCUTT against Edc3, the z-score was -1.27 (inactive). In the case of CGAAAAAGGGCUUUUAACUTT against Ndufs1, the z-score is reported as 0.757 (inactive). In the case of GGUUCUGCACAUCUGAACATT against Cst3, the z-score is reported as -0.109 (inactive). For GGUGGCCAUCAAGAAGAUATT against Mapk7, the z-score was -0.749 (inactive). In the case of GCCUAUGUAAAUAGUGCUGTT against Mt3, the z-score is reported as 0.549 (inactive). For GGAUUUACCUUACAAAAGUTT against Aff2, the z-score was 0.578 (inactive). In the case of CCAGACAUGAAACUUGUAUTT against Mms19, the z-score is reported as -0.165 (inactive). With GCAAACUGCCCUCUUUGUGTT against Olfr1024 the z-score was 2.54 (active). In the case of GGUCCUCAAGAUCUUUGUGTT against Extl1, the z-score is reported as 0.0445 (inactive). For CCAAAUCUCUCAAUUUAGGTT against Taf9b, the z-score was 0.265 (inactive). For CCGAAAAUGGUAAAUAACUTT against Rnf17, the z-score was 0.111 (inactive). With GGGAACAGGAGAAAACGGATT against Bnipl the z-score was 1.2 (inactive). In the case of GGAAGUUUGUAGAGUAUGUTT against Xylt1, the z-score is reported as -0.187 (inactive). For GGAAAAGGAAGAACUGAUUTT against Sptlc1, the z-score was -0.477 (inactive). For GCCGGAUUGAGAUCUCUAUTT against 1500015L24Rik, the z-score was 0.734 (inactive). With GCUGAUGGACUCAAGAAAGTT against Zbed5 the z-score was -0.805 (inactive). With GGAGCUCCUGAACAGGAUCTT against Gpr26 the z-score was 2.13 (active). In the case of GGAGAUAAAGUCUUAUCACTT against Misp, the z-score is reported as -2.05 (active). With GGCUUCUUUUUAAAAGUAGTT against Pcid2 the z-score was -1.28 (inactive). With GGAUGAGAAUGGCACCAGUTT against Prima1 the z-score was -1.4 (inactive).
